Entries with a potency or affinity are not part of this list. Records with an inconclusive call do not appear. Activity calls are given as the source filed them. Unless noted, how the calls were made is not given here.
Key:
[1] = RMG-1 ovarian cancer cell viability loss – cherry-pick, dose response (AID 687029;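 active means signal drop whose fitted half-maximal concentration is at most twice the top valid dose, in every test run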;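 further: cells exposed to compound for 96 hours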)
[2] = IOSE-T80 viability loss, PAX8-independent line – cell-based, cherry-pick, selectivity assay for PAX8 inhibitor project, dose response (AID 687032;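 active means fitted half-maximal concentration for viability loss no higher than twice the top valid dose, in every repeat run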;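 further: cells exposed to compound for 96 h before reading; 0% = neutral control wells and -100% = 2 µM mitoxantrone kill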)
[3] = CMV-driven luciferase expression suppression in HEK293 – cell-based, luminescence, dry powder, counter-screen for Pax8 inhibitor project, dose response (AID 743020;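 active means signal-lowering compounds whose fitted half-maximal concentration is at or below twice the top tested dose in every run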;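 further: HEK293 cells stably expressing the CMV luciferase reporter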)
[4] = general cell-killing toxicity readout – plate reader, dry powder samples, cytotoxicity control for PAX8 inhibitor project, dose response (AID 743021)
[5] = IGROV1 cell killing – plate reader, dry powder samples, PAX8 inhibitor project, dose response (AID 743043);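 further: more negative means fewer viable cells or more cytotoxicity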
[6] = OVCAR-3 cell viability loss – plate reader, dry powder samples, PAX8 inhibitor project, dose response (AID 743044); settings: max activity: at 35 µM, stronger effect = lower value unless noted
[7] = toxicity toward immortalized ovarian surface epithelium – cell-based, plate reader, dry powder samples, cytotoxicity control for PAX8 inhibitor project, dose response (AID 743045);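 further: 0% = neutral control median and -100% = positive control median; more negative values mean more cell killing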
[8] = A2780 cell killing – plate reader, dry powder samples, cytotoxicity control, dose response (AID 743046);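 further: 0% = neutral control wells and -100% = cytotoxic reference compound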
[9] = OVCAR8 cell viability loss – plate reader, dry powder samples, PAX8 project, dose response (AID 743197)

Measured: max activity

Cc1ccc(S(=O)(=O)N(C)C[C@@H]2OCCCC[C@H](C)Oc3ccc(NS(=O)(=O)c4cccs4)cc3C(=O)N([C@H](C)CO)C[C@H]2C)cc1
inactive: [1] | [2] | [3] | [4] | [5] | [6] 5.96% | [7] | [8]

COc1ccc(CN(C)C[C@@H]2OCCCC[C@@H](C)Oc3ccc(NC(=O)Nc4ccc(C(F)(F)F)cc4)cc3C(=O)N([C@@H](C)CO)C[C@H]2C)cc1
inactive: [1] | [2] | [3] | [4] | [5] | [6] -5.22% [at 16 µM, stronger effect = lower value] | [7] | [8]

C[C@H]1CN([C@@H](C)CO)C(=O)c2c(c3ccccc3n2C)-c2ccccc2CO[C@H]1CN(C)S(=O)(=O)c1ccc(C(F)(F)F)cc1
inactive: [1] | [2] | [3] | [4] | [5] | [6] -24.4% | [7] | [8]

C[C@H](O)C#Cc1ccc2c(c1)O[C@H](CN(C)Cc1ccc(-c3ccccc3)cc1)[C@H](C)CN([C@@H](C)CO)S2(=O)=O
inactive: [1] | [2] | [3] | [4] | [5] | [6] 54.2% [at 0.5 µM, stronger effect = lower value] | [7] | [8]

C[C@@H]1CN([C@@H](C)CO)C(=O)c2c(c3ccccc3n2C)-c2ccccc2CO[C@H]1CN(C)S(=O)(=O)c1ccccc1F
inactive: [1] | [2] | [3] | [4] | [5] | [6] -17.2% [at 18 µM, stronger effect = lower value] | [7] | [8]

C[C@H]1CN([C@@H](C)CO)C(=O)c2cc(NS(=O)(=O)c3ccc(Cl)cc3)ccc2O[C@H]1CN(C)Cc1ccc(Cl)c(Cl)c1
inactive: [1] | [2] | [3] | [4] | [5] | [6] -29.6% | [7] | [8]

CN1c2ccc(-c3ccccc3)cc2[C@@H]2[C@@H](CCN2C(=O)NC2CCCCC2)[C@@H]1CO
inactive: [1] | [2] | [3] | [4] | [5] | [6] 7.48% [at 0.26 µM, stronger effect = lower value] | [7] | [8]

C[C@@H]1CN([C@H](C)CO)S(=O)(=O)c2ccc(C#Cc3ccncc3)cc2O[C@H]1CN(C)C(=O)Nc1ccc2c(c1)OCO2
inactive: [1] | [2] | [3] | [4] | [5] | [6] -26.8% [at 16 µM, stronger effect = lower value] | [7] | [8] | [9]

Cc1ccc(S(=O)(=O)N(C)C[C@@H]2OCCCC[C@H](C)Oc3ccc(NS(=O)(=O)c4ccc(Cl)cc4)cc3C(=O)N([C@H](C)CO)C[C@H]2C)cc1
inactive: [1] | [2] | [3] | [4] | [5] | [6] 19.8% [at 0.5 µM, stronger effect = lower value] | [7] | [8] | [9]

C[C@@H]1CN([C@H](C)CO)C(=O)Cc2cc(NC(=O)Cc3ccccc3)ccc2O[C@@H]1CN(C)Cc1ccc(C(F)(F)F)cc1
inactive: [1] | [2] | [3] | [4] | [5] | [6] -9.67% [at 0.26 µM, stronger effect = lower value] | [7] | [8] | [9]

C[C@@H]1CCCCO[C@H](CN(C)C(=O)Nc2ccc(C(F)(F)F)cc2)[C@@H](C)CN([C@@H](C)CO)C(=O)c2cc(NC(=O)Nc3ccccc3)ccc2O1
inactive: [1] | [2] | [3] | [4] | [5] | [6] -5.92% [at 16 µM, stronger effect = lower value] | [7] | [8] | [9]

CN1C[C@@H]2[C@H](c3ccccc31)[C@H](CO)N2Cc1ccccc1Cl
inactive: [1] | [2] | [3] | [4] | [5] | [6] 22.5% | [7] | [8] | [9]

C[C@H]1CN([C@@H](C)CO)C(=O)Cc2cc(NC(=O)Nc3ccc(C(F)(F)F)cc3)ccc2O[C@H]1CN(C)C(=O)NC1CCCCC1
inactive: [1] | [2] | [3] | [4] | [5] | [6] 30.7% [at 1.1 µM, stronger effect = lower value] | [7] | [8] | [9]

C[C@H]1CCCCO[C@H](CN(C)C(=O)Nc2ccc(C(F)(F)F)cc2)[C@@H](C)CN([C@@H](C)CO)C(=O)c2cc(NC(=O)c3ccncc3)ccc2O1
inactive: [1] | [2] | [3] | [4] | [5] | [6] -23.2% [at 0.26 µM, stronger effect = lower value] | [7] | [8] | [9]

C[C@@H]1CCCCO[C@H](CN(C)Cc2ccc(Cl)c(Cl)c2)[C@@H](C)CN([C@@H](C)CO)C(=O)c2cc(NS(=O)(=O)c3ccc(Cl)cc3)ccc2O1
inactive: [1] | [2] | [3] | [4] | [5] | [6] -6.91% [at 4.2 µM, stronger effect = lower value] | [7] | [8] | [9]

Cc1ccc(S(=O)(=O)N(C)C[C@H]2Oc3ccc(NC(=O)Cc4ccccc4)cc3C(=O)N([C@H](C)CO)C[C@@H]2C)cc1
inactive: [1] | [2] | [3] | [4] | [5] | [6] 7.17% [at 8 µM, stronger effect = lower value] | [7] | [8] | [9]

C[C@@H]1CCCCO[C@H](CN(C)C(=O)Nc2ccc(C(F)(F)F)cc2)[C@@H](C)CN([C@@H](C)CO)C(=O)c2cc(NS(=O)(=O)c3cccs3)ccc2O1
inactive: [1] | [2] | [3] | [4] | [5] | [6] -19.5% [at 4.2 µM, stronger effect = lower value] | [7] | [8] | [9]

O=C(C[C@@H]1CC[C@@H]2[C@H](COC[C@H](O)CN2S(=O)(=O)c2cccc(Cl)c2)O1)Nc1ccc(-c2ccccc2)cc1
inactive: [1] | [2] | [3] | [4] | [5] | [6] -18.5% | [7] | [8] | [9]

O=C(C[C@@H]1C[C@H]2c3cc(NC(=O)Nc4ccc(C(F)(F)F)cc4)ccc3O[C@H]2[C@H](CO)O1)NCCc1ccccc1
inactive: [1] | [2] | [3] | [4] | [5] | [6] 13% | [7] | [8] | [9]

Cc1ccc(S(=O)(=O)Nc2cccc3c2O[C@@H](CN(C)C(=O)Nc2ccc(C(F)(F)F)cc2)[C@@H](C)CN([C@H](C)CO)C3=O)cc1
inactive: [1] | [2] | [3] | [4] | [5] | [6] 25% [at 2.1 µM, stronger effect = lower value] | [7] | [8] | [9]

C[C@H]1CCCCO[C@H](CN(C)Cc2ccc(Cl)c(Cl)c2)[C@@H](C)CN([C@@H](C)CO)C(=O)c2cc(NC(=O)Nc3ccc(F)cc3)ccc2O1
inactive: [1] | [2] | [3] | [4] | [5] | [6] -19.8% [at 0.26 µM, stronger effect = lower value] | [7] | [8] | [9]

Cc1ccc(S(=O)(=O)Nc2ccc3c(c2)C(=O)N([C@@H](C)CO)C[C@H](C)[C@@H](CN(C)C(=O)Nc2ccc(C(F)(F)F)cc2)OCCCC[C@H](C)O3)cc1
inactive: [1] | [2] | [3] | [4] | [5] | [6] -5.62% | [7] | [8] | [9]

Cc1ccc(S(=O)(=O)Nc2ccc3c(c2)C(=O)N([C@H](C)CO)C[C@H](C)[C@H](CN(C)C(=O)c2ccccc2)OCCCC[C@H](C)O3)cc1
inactive: [1] | [2] | [3] | [4] | [5] | [6] -23.6% | [7] | [8] | [9]

C[C@@H]1CCCCO[C@H](CN(C)S(=O)(=O)c2ccc(Cl)cc2)[C@@H](C)CN([C@@H](C)CO)C(=O)c2cc(NC(=O)Nc3ccc(C(F)(F)F)cc3)ccc2O1
inactive: [1] | [2] | [3] | [4] | [5] | [6] 9.63% [at 2.1 µM, stronger effect = lower value] | [7] | [8] | [9]

C[C@@H]1CCCCO[C@@H](CN(C)C(=O)C2CCCCC2)[C@H](C)CN([C@@H](C)CO)C(=O)c2cc(NS(=O)(=O)c3ccc(Cl)cc3)ccc2O1
inactive: [1] | [2] | [3] | [4] | [5] | [6] -23.1% | [7] | [8] | [9]

C[C@@H]1CN([C@@H](C)CO)C(=O)c2cc(NC(=O)NC3CCCCC3)ccc2O[C@@H](C)CCCCO[C@H]1CN(C)Cc1ccc(C(F)(F)F)cc1
inactive: [1] | [2] | [3] | [4] | [5] | [6] -25.9% | [7] | [8] | [9]

C[C@H]1CCCCO[C@@H](CN(C)C(=O)NC2CCCCC2)[C@@H](C)CN([C@@H](C)CO)C(=O)c2cc(NC(=O)Nc3ccc(C(F)(F)F)cc3)ccc2O1
inactive: [1] | [2] | [3] | [4] | [5] | [6] 10.8% [at 2.1 µM, stronger effect = lower value] | [7] | [8] | [9]

C[C@@H]1CCCCO[C@@H](CN(C)Cc2ccc(Cl)c(Cl)c2)[C@H](C)CN([C@H](C)CO)C(=O)c2cc(NS(=O)(=O)c3ccccc3)ccc2O1
inactive: [1] | [2] | [3] | [4] | [5] | [6] 8.76% [at 1.95 µM, stronger effect = lower value] | [7] | [8] | [9]
